In PubChem BioAssay (NCATS):
Records with an inconclusive call do not appear. Where a call stands in place of a potency, no number is given. Active and inactive are the calls of the source. The call rests on the fitted dose curve; in most records, active means well fitted curve in the direction sought with a large enough effect; inconclusive means small, poorly fitted or top-dose-only effect, or another doubt; inactive means no such curve, though single readings can be large; an effect the other way counts as inactive or inconclusive.

Columns and labels:
[1] = Primary qHTS for inhibitors of nuclear receptor binding SET domain protein 2 (NSD2) in an isogenic RCH-ACV NSD2 p.E1099K mutant (9B) (AID 1645876); settings: RCH-ACV NSD2 E1099K (9B) viability, CellTiter-Glo, 72 h; series mostly up to 44.9 µM; further: nearly all actives have a fitted effect of over 70% in size; further: potency means the concentration at half of the fitted maximal effect
[2] = Primary qHTS for inhibitors of nuclear receptor binding SET domain protein 2 (NSD2) in an RCH-ACV wild type WT cells (2C) (AID 1645877); settings: RCH-ACV (leukaemia line) NSD2 WT (2C) viability, CellTiter-Glo, 72 h; series mostly up to 44.9 µM; further: nearly all actives have a fitted effect of over 70% in size; further: potency means the concentration at half of the fitted maximal effect
[3] = target: Glutathione peroxidase 1 (Homo sapiens) (UniProt P07203); assay: Primary qHTS Assay for Inhibitors of Recombinant Selenoprotein Glutathione Peroxidase 1 (GPX1) (AID 1845191); settings: recombinant GPX1, GR-coupled NADPH fluorescence, 15 min; series mostly up to 48.8 µM; further: nearly all actives have a fitted effect of over 65% in size
Sequence of Glutathione peroxidase 1 (Homo sapiens) (P07203 whole entry, looked up): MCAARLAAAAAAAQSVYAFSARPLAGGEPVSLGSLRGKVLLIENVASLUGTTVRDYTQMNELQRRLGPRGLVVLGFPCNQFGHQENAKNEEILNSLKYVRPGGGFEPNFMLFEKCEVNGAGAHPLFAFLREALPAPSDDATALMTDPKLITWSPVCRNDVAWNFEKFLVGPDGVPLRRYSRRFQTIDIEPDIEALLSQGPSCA
Method in brief: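 GPX1 10 nM, GR 100 nM, GSH 1 mM, NADPH 0.5 mM, CHP 0.5 mM (final). 30-min cpd preincubation, RT. Ex340/Em450 read t=0, t=15 min.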

SMILES	Potency [1]	Potency [2]	Potency [3]
C[C@H]1[C@H](O)O[C@@H]2O[C@@]3(C)CC[C@H]4[C@H](C)CC[C@@H]1[C@@]24OO3	1.18 µM (active)	833 nM (active)	inactive
CC1CC(O)/C=C/C(O)C(O)CC(=O)Cc2c(Cl)c(O)cc(O)c2C(=O)O1 (stereo unspecified)	inactive	inactive	inactive
C[C@H](NC(c1cccc(C[P+](=O)O)c1)[C@H](C)O)c1ccc(Cl)c(Cl)c1 (stereo partly specified)	inactive	inactive	inactive
OCc1ccc(O[C@@H]2O[C@H](CO)[C@@H](O)[C@H](O)[C@H]2O)cc1	inactive	inactive	inactive
C=C1C(O)C[C@@H]2C(C(=O)O)=CO[C@@H](O[C@@H]3O[C@H](CO)[C@@H](O)[C@H](O)[C@H]3OC(=O)c3ccc(O)cc3)[C@H]12 (stereo partly specified)	inactive	inactive	inactive
COc1cc(/C=C/C(=O)O[C@H]2[C@H](O)[C@@H](CO)O[C@@]2(CO)O[C@H]2O[C@H](CO)[C@@H](O)[C@H](O)[C@H]2O)ccc1O	inactive	inactive	inactive
CC(C)CC1NC(=O)C2CC3(O)c4ccccc4NC3N2C1=O (stereo unspecified)	inactive	inactive	inactive
C/C=C(/COC(=O)/C(C)=C/C)C(=O)OC(CC)c1ccc(OC)c(OC)c1 (stereo unspecified)	inactive	inactive	inactive
N[C@@]1(C(=O)O)CC[C@H]2[C@H](C(=O)O)[C@H]21	inactive	inactive	inactive
C=C(C(=O)O)C1CCC2(C)CCCC(C)(O)C2C1 (stereo unspecified)	inactive	inactive	inactive
CC1=CC(=O)CC(C)(C)[C@@]1(O)CC[C@@H](C)O[C@@H]1O[C@H](CO)[C@@H](O)[C@H](O)[C@H]1O	inactive	inactive	inactive
CC(C)C(C(=O)N(C)C(C)C(N)=O)N(C)C(=O)C1CCCN1C(=O)/C=C/C=C/C(O)C(C)O (stereo unspecified)	inactive	inactive	inactive
CC(C)(O[C@@H]1O[C@H](CO)[C@@H](O)[C@H](O)[C@H]1O)C(OC(=O)/C=C\c1ccc(O)cc1)C(=O)OCc1ccc(O[C@@H]2O[C@H](CO)[C@@H](O)[C@H](O)[C@H]2O)cc1 (stereo partly specified)	inactive	inactive	inactive
CC(=O)NC1C(OC(C)(C)C2CCC3(C)C=C(C4CCC5C4(C)CC(O)C4OC(C(C)(C)O)CCC45C)CCC3O2)OC(CO)C(O)C1O (stereo unspecified)	inactive	inactive	inactive
CC1(O)CCCC2(C)C1CCC13CC(CO)C(CCC12)C3 (stereo unspecified)	inactive	inactive	inactive
CC(=O)O[C@@H]1C[C@@H](OC(C)=O)C(C)(C)/C=C/[C@H](C)[C@H](OC(C)=O)[C@@]2(O)C[C@H](C)[C@H](OC(=O)c3ccccc3)[C@@H]2/C=C/1C	inactive	inactive	inactive
C=C1C[C@]23C[C@H]1CC[C@H]2[C@]1(C)CCC[C@@](C)(C(=O)O)[C@H]1[C@@H]3C(=O)O	inactive	inactive	inactive
C#CC[C@H](c1nc2cc(Cl)ccc2c(=O)n1Nc1ccccc1)N(CCCN)C(=O)c1cccc(Cl)c1F	0.372 µM (active)	332 nM (active)	inactive
CC(C)C(C#N)O[C@@H]1O[C@H](CO[C@@H]2O[C@@H](C)[C@H](O)[C@@H](O)[C@H]2O)[C@@H](O)[C@H](O)[C@H]1O (stereo partly specified)	inactive	inactive	inactive
CCC1C(=O)OC23C=C[C@@H]4C(C(=O)O)=CO[C@H](O[C@@H]12)[C@@H]43 (stereo partly specified)	25.8 µM (active)	18300 nM (active)	inactive
CC(C)c1ccc(CO)cc1O[C@@H]1O[C@H](CO)[C@@H](O)[C@H](O)[C@H]1O	inactive	inactive	inactive
COc1ccc(/C=C/C(=O)O[C@@H]2[C@@H](O)[C@H](C)O[C@@H](O[C@H]3[C@@H]4C=CO[C@@H](O[C@H]5O[C@@H](CO)[C@H](O)[C@@H](O)[C@@H]5O)[C@@H]4[C@@]4(CO)O[C@@H]34)[C@@H]2OC(C)=O)cc1	inactive	inactive	inactive
